Assay outcomes (PubChem)
RmlCD inh mix: inhibitors of RmlC and RmlD coupled enzymes. RmlC/RmlD coupled enzyme inhibition, 384-well mixture HTS. inhibition, % at 5.5 µM. 110,000 compounds, 0.39% hits. AID 1532; in the data active = inhibition above about 30%, passing the limit was not always enough; inconclusive = no clear call, values can overlap the other calls
YopH PTP inh: blocks Yersinia enterocolitica YopH tyrosine phosphatase; fluorescence Ex485/Em525; inhibition, % (test concentration not listed); 140,000 compounds, 0.16% hits; AID 898; in the data active = inhibition above about 50%
RmlCD fluor art: counter-screen for RmlC/RmlD inhibitors: fluorescence artifact; RmlC/RmlD assay fluorescence artifact counter-screen; 360 compounds, 96% hits; shares compounds with RmlCD inh mix; AID 1696; calls only; call rule not given here;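 also: compound alone with no enzyme and no substrates present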
* = called active by the depositor; i = inactive; u = inconclusive; x = no result shown; + = active, no number. The list is not random: actives were taken first. Their share in the collection is about 0.44%.

SMILES	RmlCD inh mix	YopH PTP inh	RmlCD fluor art
N#CC1(C#N)COC23CCCCC2C1(C#N)C(=N)O3 (centres undefined)	107*	18	+
Cc1cc2oc3cc(NCCC4CCCN4C)ccc3c(=O)c2cc1C (centres undefined)	68*	x	+
CCCCNC(=O)[C@H](CSCc1ccccc1)N1Cc2ccccc2C1=O	u	-25	x
COc1ccccc1Oc1c(C)oc2cc(OC(=O)c3ccco3)ccc2c1=O	105*	-26	+
CN(C1=C(N2CCCCC2)C(=O)c2ccccc2C1=O)c1ccccc1	-9	8	x
COCCn1c(N)c(C#N)c2nc3ccccc3nc21	55*	14	+
COc1cccc(-c2cc(C(F)(F)F)n3ncc(C(=O)NCC4CCCO4)c3n2)c1 (centres undefined)	8	4	x
COc1ccc2c(c1OC)C(=O)OC2C1c2c(cc3c(c2OC)OCO3)CCN1C (centres undefined)	-3	-20	x
CN(C)C(=O)c1ccc(NC(=O)c2ccccc2Sc2ccccc2C#N)cc1	x	-21	x
CCC(=O)Oc1ccc2oc(=O)cc(C)c2c1	x	40	x
CCOC(=O)c1c(NC(=O)Cn2cnc3scc(-c4ccc(C)cc4)c3c2=O)sc(C)c1C	x	-17	x
CCC1CCc2c(sc(NC(=O)c3ccco3)c2C(N)=O)C1 (centres undefined)	-3	-10	x
CCc1cc2c(-c3ccccc3)cc(=O)oc2c(CN2CCOCC2)c1O	-6	-21	x
O=C(Nc1ccc2c(c1)nc1n2CCN(Cc2ccccc2)C1)NC1CCCCC1	24	-2	x
CC(=O)C1=C(c2ccc(Br)cc2)C(=O)c2ccccc2C1=O	x	4	x
Cc1ccc(NC(=O)Nc2ccccc2C#N)c(Cl)c1	29	-13	x
CCCCC1=CC2=CC(=O)C(C)(OC(=O)c3cnc4ccccc4n3)C(=O)C2=CO1 (centres undefined)	14	x	x
CCCCc1cc(=O)oc2c(CN(C)C)c(O)ccc12	72*	-30	+
COc1ccccc1-c1c(C)nn2c(N3CCCCCC3)cc(C)nc12	-2	81*	x
CC(=O)c1ccc(/C=C/c2nc3ccccc3n2C)o1	x	x	+
CCOc1ccccc1-c1c2cc(O)c(=O)cc-2oc2cc(O)c(O)cc12	x	14	x
COC(=O)c1c(C#N)c(N)nc2c1CCC2	67*	10	+
S=C1NC[C@H](Cc2ccccc2)N1CCc1cccc2ccccc12	-14	x	x
O=C(Nc1sc2c(c1C(=O)O)CCC2)c1ccco1	15	-61	x
Cc1cc(C)c(C#N)c(SCC(=O)C(C)(C)C)n1	8	11	x
SMILES	RmlCD inh mix	YopH PTP inh	RmlCD fluor art
Cc1nn(CC(=O)Nc2ccc(S(=O)(=O)N(C)C)cc2)c(C)c1[N+](=O)[O-]	x	-20	x
CC(C)OC(=O)CC(=O)CSc1nc2c(cc1C#N)CCCC2	59*	-27	+
O=C(CN1C(=O)C2CC=CCC2C1=O)Nc1nnc(SCc2c(Cl)cccc2Cl)s1 (centres undefined)	-13	-1	x
CCOc1ccccc1C1C(C#N)=C(N)Nc2onc(-c3ccccc3)c21 (centres undefined)	-6	65*	x
Cc1cc(NCCCN(C)C)n2nc(-c3cccs3)cc2n1	-10	-17	x
Cc1[nH]n(-c2ccccc2)c(=O)c1C=Nc1cnc2ccccc2c1	44*	-32	+
COc1ccccc1-c1c(C)oc2c(CN3CCN(CCO)CC3)c(O)ccc2c1=O	x	-37	i
CC(C)=CCc1c(O)cc(O)c2c(=O)c3c(CC=C(C)C)c(O)ccc3oc12	-9	x	x
CC1CCCN(Cc2c(O)ccc3c(=O)c(-c4nc5ccccc5s4)c(N)oc23)C1 (centres undefined)	-17	-39	x
CCOC(=O)Nc1ccc2c(CN3C(=O)NC4(CCCC4)C3=O)cc(=O)oc2c1	74*	-1	+
N#Cc1c(N2CCCCC2)nc(N)c2c(N)nc3c(c12)CC(c1ccccc1)O3 (centres undefined)	-13	19	x
CC(C)(C)NC(=O)CN(C(=O)C1(C)CC(=O)N=C2C=CC=CN21)C1CCCC1 (centres undefined)	39*	9	+
COc1ccc(-c2oc3ncn4nc(COc5ccccc5)nc4c3c2-c2ccc(OC)cc2)cc1	117*	-34	+
CCO[C@@H]1OC(C(=O)N2CCN(Cc3ccc4c(c3)OCO4)CC2)=C[C@H](C2CCCCC2)[C@H]1CCCO	11	x	x
Clc1ccc(-c2cn3cccnc3n2)cc1Cl	9	-12	x
COC(=O)[C@@H]1[C@H](CCc2ccccc2)NC(=O)N(Cc2ccccc2)[C@@H]1C	5	x	x
CCCCn1c(=O)nc2n(-c3ccccc3)c3ccccc3cc-2c1=O	37*	-39	+
Cc1cc(C)c(S(=O)(=O)N2CCCOC2CNC(=O)C(=O)NCCc2c[nH]c3ccccc23)c(C)c1 (centres undefined)	x	-11	x
CCN(CC)c1ccc(C=Nc2cc(C)cc(C)c2)c(O)c1	x	-28	x
CC(C)OCCCn1c(=N)c(C(N)=S)cc2c(=O)n3ccccc3nc21	35	-22	x
CCN(CC)S(=O)(=O)c1ccc(OC)c(NC(=S)Nc2cccc(C)c2C)c1	x	-14	x
CCC1(C)Cc2ccccc2-c2nc(NCCO)n(-c3ccccc3)c(=O)c21 (centres undefined)	-1	-4	x
Cc1ccc(-c2cc(C(F)(F)F)c(C#N)c(=O)[nH]2)cc1	x	-20	x
COc1ccc(C(=O)Nc2ccc(-c3ccc(NC(=O)c4ccc(OC)cc4)c(OC)c3)cc2OC)cc1	x	-32	x
O=c1cc(O)c2ccc(O)cc2o1	104	x	x
Cc1cc(C)c(C)c(C(=O)CSc2nnc(C)c(=O)[nH]2)c1C	-9	-78	x
